Screens as filed in PubChem BioAssay.
G9a inh: inhibitors of human histone lysine methyltransferase G9a. Q96KQ7. AID 504332. 350,000 tested, 8.8% active. G9a H3K9 monomethylation, AlphaScreen, 2 h. Potency, µM (highest dose often 102 µM), without a hit: at the top dose activity, negative = inhibition, hits mostly inhibitors; note: % is set by controls: 0 for no effect and ±100 for the full control effect; nearly all actives have a fitted effect of over 75% in size
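Chemiluminescent proximity detection of H3K9 monomethylation, read after 10 min bead incubation in the dark. Reaction: 20 nM G9a, 500 nM biotin-H3K9 peptide, 20 uM SAM cofactor, 2 h, room temperature, following 15 min enzyme-compound preincubation.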
HP1b binding inh: inhibitors of HP1-beta chromodomain binding to methylated histone tails; P83916; AlphaScreen HP1-beta / biotin-H3K9me3 peptide binding; Potency, µM (highest dose often 114 µM), for the others: top-dose activity change, negative = inhibition, usual class: inhibitors; 390,000 tested, 0.56% active; AID 540317; note: nearly all actives have a fitted effect of over 70% in size
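Compound inhibition of the preformed complex between 50 nM HP1-beta and 50 nM biotinylated H3K9me3 peptide was read by AlphaScreen. Buffer was PBS pH 7.4 with 0.01% Tween-20. Incubations ran 30 min at room temperature, with 10 ug/mL donor/acceptor beads.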
JMJD2A Tudor inh: inhibitors of human JMJD2A Tudor domain; O75164; AlphaScreen JMJD2A-Tudor / H3K4me3 peptide binding; Potency, µM (titrated, usually from 114 µM), inactives show top-dose activity change, negative = inhibition, hits mostly inhibitors; 390,000 tested, 4.4% active; note: % is set by controls: 0 for no effect and ±100 for the full control effect; nearly all actives have a fitted effect of over 50% in size
L3MBTL1 block: blocks human L3MBTL1 | AlphaScreen L3MBTL1–H3K9me1 peptide binding | Potency, µM (highest dose often 57.1 µM), without a hit: top-dose activity, negative = inhibition, most hits filed as inhibitors | 230,000 tested, 0.66% active | AID 485360; note: % is set by controls: 0 for no effect and ±100 for the full control effect; nearly all actives have a fitted effect of over 60% in size
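AlphaScreen assay: L3MBTL1 (50 nM final) was preincubated 30 min at room temperature with biotinylated H3(1-15)K9me1 peptide (75 nM final), then 30 min with library compounds; streptavidin donor and nickel chelate acceptor beads (10 ug/mL final) added, 30 min dark.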
BAZ2B inh: BAZ2B (human) inhibition | 360,000 tested, 4.4% active | Potency, µM (series often up to 114 µM), inactives show at the top dose activity change, negative = inhibition, hits mostly inhibitors | Q9UIF8 | AlphaScreen BAZ2B-H3K14Ac peptide displacement; note: % is set by controls: 0 for no effect and ±100 for the full control effect; nearly all actives have a fitted effect of over 60% in size
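Protein-peptide AlphaScreen: BAZ2B 50 nM, b-H3K14Ac 50 nM, 1x PBS pH 7.4 + 0.01% Tween-20. Preincubation 30 min RT; cpd 30 min RT (top 110 uM); beads 20 min RT, light-protected.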
* hit, by the source's call; ? = inconclusive; . = no result given; [ ] = remark or other dose. Most compounds without a hit are left out; they make up all but 11% or so of the library. Calls come from the whole dose curve; as a rule, active = well fitted inhibition curve with a large enough effect; inconclusive = small, poorly fitted or top-dose-only effect; inactive = no such curve, though single readings can be large or run the other way. Potency is the fitted concentration of half-maximal effect.

SMILES	G9a inh	HP1b binding inh	JMJD2A Tudor inh	L3MBTL1 block	BAZ2B inh
Oc1ccc(O)c(/C(=N/Nc2ccccc2)c2ccccc2)c1	1.26µM*	.	.	.	44.7µM*
O=c1c2ccccc2cnn1Cc1n[nH]c(=S)n1-c1ccc(F)c(Cl)c1	3.16µM*	31.8%	7.94µM*	-8.2%	-24.9%
Cc1ccc2c(c1)cc1c(=O)n(CC(=O)NC3CCCCC3)nc(C)n12	7.0%[59 µM]	37.2%	2.9%	.	4.4%
CN1CC2(Cc3cc([N+](=O)[O-])ccc31)C(=O)OC(C)(C)OC2=O	.	7.0%	-18.4%	.	.
O=C(NCCc1ccccc1)C1COc2ccccc2O1 (stereo unspecified)	9.7%	25.5%	-3.7%	.	-9.3%
O=C(NC(NCc1ccccn1)(C(F)(F)F)C(F)(F)F)c1ccco1	16.5%	26.4%	0.708µM*	?	50.1µM*
CC(C)C(NC(=O)c1ccccc1F)C(=O)NCc1ccccc1 (stereo unspecified)	5.8%[59 µM]	-3.6%	39.8µM*	.	0.2%
COc1ccc(/C=C/C(=O)OCC(=O)NC2CCCCC2C)c(OC)c1 (stereo unspecified)	-11.8%[2.33 µM]	19.1%	-15.8%	-0.7%	7.5%
C=C1C(=O)[C@]23[C@H](O)[C@H]1CC[C@H]2[C@@]12COC3(O)[C@H](O)[C@@H]1C(C)(C)CC[C@@H]2O	7.08µM*	.	.	.	.
O=C(CSc1ccccc1)NCc1ccco1	-12.4%[59 µM]	8.6%	-22.9%	-5.2%	6.7%
CCc1nnc(NCC(=O)N2CCc3ccccc32)s1	14.1µM*	-7.9%	14.4%[11.4 µM]	-4.2%	?
CO[C@H](C(=O)[C@@H](O)[C@@H](C)O)C1Cc2cc3cc(O[C@H]4C[C@@H](O[C@H]5C[C@@H](O)[C@H](O)[C@@H](C)O5)[C@@H](O)[C@@H](C)O4)c(C)c(O)c3c(O)c2C(=O)[C@H]1O[C@H]1C[C@@H](O[C@H]2C[C@@H](O[C@H]3C[C@](C)(O)[C@H](O)[C@@H](C)O3)[C@H](O)[C@@H](C)O2)[C@H](O)[C@@H](C)O1 (stereo partly specified)	-10.6%[12.7 µM]	.	.	.	.
CC(=O)Nc1ccc(Nc2nc(-c3cc4ccccc4oc3=O)cs2)cc1	?	19.0%	-6.3%	-1.4%	-17.6%
CCn1c(SCC(=O)OCc2ccccc2)nnc1-c1ccco1	27.9%[12.7 µM]	18.8%	-7.2%	6.6%	-4.8%
O=C(CN1C(=O)CC(c2ccc(F)cc2)=Nc2ccccc21)NCc1ccccc1Cl	-2.1%[59 µM]	24.6%	-27.7%	.	-8.7%
O=S(=O)(N/N=C\c1ccc(-c2ccccc2Cl)o1)c1ccccc1	7.94µM*	?	-35.6%	-27.6%	?
COc1cc(Cl)c(C)cc1NC(=O)C(OC(=O)CNC(=O)c1ccccc1)c1ccccc1 (stereo unspecified)	.	.	-21.9%	.	.
Cc1cc(C(=O)N/N=C/c2ccc(O)c(O)c2O)c(C)n1-c1ccccc1	10µM*	?	56.2µM*	?	56.2µM*
CCOc1ccc(C(=O)NC2CC(=O)N(c3ccc(C)cc3)C2)cc1OCC (stereo unspecified)	2.9%[59 µM]	16.3%	-1.3%	.	-0.5%
CCCc1cc(C(=O)N/N=C/c2cccn2C)cs1	?	?	?	.	44.7µM*
COc1ccc(C2C=C(c3ccccc3)Nc3nc(CCCO)nn32)cc1 (stereo unspecified)	?	26.1%	-25.0%	1.8%	5.5%
CCCN(CCC)C(=O)c1nn(C)c2c1CSc1ccc(C)cc1-2	-17.7%[59 µM]	-3.4%	7.6%	.	10.4%
O=C(COC(=O)c1ccccn1)Nc1ccccc1OC(F)F	3.8%	20.5%	56.2µM*	.	50.1µM*
O=C1C(Br)=Cc2cccc3cccc1c23	?	-37.1%	?	.	25.1µM*
COC(=O)c1ccc(N2CCOCC2)c(NC(=O)Nc2cccc(OC)c2)c1	44.7µM*	-1.6%	-8.3%	2.3%	4.7%
SMILES	G9a inh	HP1b binding inh	JMJD2A Tudor inh	L3MBTL1 block	BAZ2B inh
CCN(CC)Cc1cc(O)c(CN(CC)CC)cc1O	1.26µM*	1.41µM*	0.794µM*	3.16µM*	17.8µM*
CCc1c(C(C)S(=O)(=O)c2ccc(C)cc2)[nH]c(=O)n1-c1ccc(C)cc1 (stereo unspecified)	8.91µM*	23.8%	-28.8%	.	-21.0%
CCN(CC)CCNC(=S)Nc1ccc2nc(N3CCCC3)cc(C)c2c1	44.7µM*	34.3%	-1.4%	.	.
CCN(CC)S(=O)(=O)c1cccc(-c2n[nH]c(=S)n2/N=C/c2ccc(Br)cc2)c1	?	1.1%	?	1.2%	1.0%
O=c1c(Cc2ccc(F)cc2)c(O)ccn1CCc1cnc[nH]1	-2.4%	27.3%	-19.0%	5.6%	-10.0%
CCN(CC)Cc1cc(Nc2c3ccccc3nc3c4ccccc4n(C)c23)cc(CN(CC)CC)c1O	.	?	44.7µM*	.	.
CC(=O)[C@@H]1[C@@H]2C(=O)N(c3ccccc3F)C(=O)[C@@H]2[C@H]2c3ccccc3C=NN12	50.1µM*	35.7%	-11.5%	-3.4%	-1.7%
CC(C)COC(=O)c1cc(-c2ccc(/C=N/n3cnnc3)o2)ccc1Cl	10µM*	7.4%	-33.3%	-6.5%	6.0%
Cc1cccc(-c2nc(CS(=O)CC(=O)N3CC(C)CC(C)C3)c(C)o2)c1 (stereo unspecified)	4.5%	-6.4%	-22.1%	.	-11.8%
CC1OC(OCC2OC(Oc3c(-c4ccc(O)cc4)oc4cc(O)cc(O)c4c3=O)C(O)C(O)C2O)C(O)C(O)C1O (stereo unspecified)	.	-2.0%	?	14.1µM*	?
Cc1ccc(C(=O)Nc2nc(C)c(C(=O)N(C)C)s2)o1	-18.3%	20.1%	-20.8%	.	-12.0%
CNc1ccccc(C(=O)/C=C/c2ccccc2OC)c1=O	4.47µM*	-25.1%	?	-5.4%	50.1µM*
COc1ccc(-c2c(C)c3ccc(O)c(CN4CCCCC4)c3oc2=O)cc1OC	-16.1%[59 µM]	28.5%[57 µM]	-3.2%	.	7.4%
CCCCC1(CO)C(=O)N(c2ccccc2)N(c2ccccc2)C1=O	.	10.9%	-23.4%	.	-8.4%
N=C1/C(=C\c2ccc(SCc3ccccc3)o2)C(=O)N=C2SC=NN12	50.1µM*	23.7%	-31.0%	.	-20.3%
Cc1cccc(-c2nc(SCC(=O)Nc3cccc(C(F)(F)F)c3)n3[nH]c(=O)cc3n2)c1	11.0%[59 µM]	?	50.1µM*	.	50.1µM*
CCCN1C(=O)C(O)(CC(=O)c2cccc(OC)c2)c2ccccc21 (stereo unspecified)	-39.4%[12.7 µM]	-39.0%	?	.	56.2µM*
COc1cccc(NC(=O)CSc2nc3ccc(NC(=O)c4cccs4)cc3s2)c1	1.5%[59 µM]	64.0%	-1.7%	.	-15.1%
Oc1ccc(N2CCN(C(c3ccc(Cl)cc3)c3nnnn3Cc3ccc(F)cc3)CC2)cc1 (stereo unspecified)	.	?	39.8µM*	.	.
CCOC(=O)COc1cc(Br)c(/C=N/Nc2ccccc2)cc1OC	10µM*	27.0%	-24.2%	-5.3%	-1.3%
CCN(CC)C(=O)NCc1c(C)cc(C)cc1C	-3.3%	13.3%	-2.4%	9.5%	-2.3%
COc1ccccc1CC(=O)NCc1ccc2c(c1)OCO2	-12.2%[12.7 µM]	25.7%	-18.0%	8.6%	-8.2%
O=c1cc(-c2ccccc2Cl)oc2c(NS(=O)(=O)c3cc(Cl)cc(Cl)c3O)ccc(O)c12	50.1µM*	-31.5%	56.2µM*	-23.0%	50.1µM*
CC(CNC(=O)CCC(=O)N1CCOc2ccccc21)c1ccccc1 (stereo unspecified)	-3.9%	31.9%	-2.8%	1.5%	-37.5%
CCCN(CCC)S(=O)(=O)c1ccc2c(c1)N(CC(=O)NC(C)c1ccccc1)C(=O)CS2 (stereo unspecified)	2.2%[59 µM]	17.4%	-18.7%	.	-9.9%
CCSS(=O)(=O)c1cccc2cccnc12	0.447µM*	?	1.12µM*	-7.7%	22.4µM*
